Experimental data from PubChem BioAssay (Tox21).
Records with an inconclusive call do not appear. Active and inactive are the calls of the source. Unless noted, calls come from the whole dose curve; as a rule, active = well fitted curve in the direction sought with a large enough effect in the repeat runs; inconclusive = weak or mixed curves; inactive = no such curve, though single readings can be large; an effect the other way counts as inactive or inconclusive.

Legend:
[1] = molecular target: Retinoic acid receptor RXR-alpha (Homo sapiens) (UniProt P19793); assay: qHTS assay to identify small molecule agonists of the RXR signaling pathway (AID 1159527; calls by dose curve; note: nearly all actives have a fitted effect of over 35% in size)
Chain of Retinoic acid receptor RXR-alpha (Homo sapiens) (P19793 whole entry, looked up): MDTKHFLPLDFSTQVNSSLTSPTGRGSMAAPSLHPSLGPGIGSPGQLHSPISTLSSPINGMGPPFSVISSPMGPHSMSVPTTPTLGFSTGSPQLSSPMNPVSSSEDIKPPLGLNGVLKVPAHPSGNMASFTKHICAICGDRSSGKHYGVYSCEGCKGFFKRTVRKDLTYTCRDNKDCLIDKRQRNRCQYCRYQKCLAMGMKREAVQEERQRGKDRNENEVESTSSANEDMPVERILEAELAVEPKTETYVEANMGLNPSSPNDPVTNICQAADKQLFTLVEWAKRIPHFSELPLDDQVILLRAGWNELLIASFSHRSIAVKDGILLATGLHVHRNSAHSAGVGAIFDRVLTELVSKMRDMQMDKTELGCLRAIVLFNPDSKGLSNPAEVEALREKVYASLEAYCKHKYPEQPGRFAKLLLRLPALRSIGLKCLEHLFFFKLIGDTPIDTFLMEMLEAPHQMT
Summary of the method: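 Beta-lactamase reporter assay, agonist format. Engineered HEK 293T line, charcoal-stripped FBS at 2%, overnight (16 hr) exposure, fluorescence at 460 and 530 nm after 405 nm excitation.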

[2] = qHTS assay to identify small molecule agonists of the RXR signaling pathway - cell viability counter screen (AID 1159529);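 note: HEK 293T cells carrying an RXR-alpha UAS beta-lactamase reporter; nearly all actives have a fitted effect of over 50% in size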
Summary of the method: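 Same-well viability check after the LiveBLAzer FRET read: CellTiter-Glo added, luminescence measured after 30 min at room temperature. Reporter HEK 293T cells had been treated with compounds for 16 hr following a 5 hr preincubation.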

[3] = qHTS assay to identify small molecule antagonists of the retinoid acid receptor (RAR) signaling pathway - cell viability counter screen (AID 1159551); note: nearly all actives have a fitted effect of over 35% in size
Summary of the method: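 ATP-based viability, C3RL4 cells, 6 h at 37 C with 1 uM final retinol co-added after compound; luminescence read 30 min post CellTiter-Glo, RT.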

[4] = qHTS assay to identify small molecule antagonists of the retinoic acid receptor (RAR) signaling pathway (AID 1159552; note: nearly all actives have a fitted effect of over 50% in size)
Summary of the method: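 Readout: luciferase luminescence, 30 min post-reagent at RT. Setup: C3RL4 RARE reporter cells, compounds plus retinol 1 uM final, 6 hr incubation at 37 C and 5% CO2.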

[5] = qHTS assay to identify small molecule agonists of the retinoic acid receptor (RAR) signaling pathway (AID 1159553); conditions: C3RL4 RARE luciferase reporter, agonist, 6 h; activation: at 73.3 µM (top of the series)
Summary of the method: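 Quantitative high-throughput format: the Tox21 10K library was tested on C3RL4 RARE-luciferase cells for 6 hr at 37 C and 5% CO2, with luminescence measured after a 30 min room-temperature reagent step.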

[6] = qHTS assay to identify small molecule antagonists of the estrogen related receptor (ERR) signaling pathway from Tox21 library - cell viability counter screen (AID 1224834); note: nearly all actives have a fitted effect of over 30% in size
Summary of the method: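 Compounds in DMSO were pinned onto ERR cells that had been incubated for 6 h, and the plates were held at 37 C for 17.5 h. CellTiter-Fluor reagent was then added and fluorescence was measured after 30 min.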

[7] = molecular target: Luciferin 4-monooxygenase (Photinus pyralis) (UniProt P08659); assay: qHTS assay to identify small molecule inhibitors of firefly luciferase (AID 1224835); note: nearly all actives have a fitted effect of over 25% in size
Chain of Luciferin 4-monooxygenase (Photinus pyralis) (P08659 whole entry, looked up): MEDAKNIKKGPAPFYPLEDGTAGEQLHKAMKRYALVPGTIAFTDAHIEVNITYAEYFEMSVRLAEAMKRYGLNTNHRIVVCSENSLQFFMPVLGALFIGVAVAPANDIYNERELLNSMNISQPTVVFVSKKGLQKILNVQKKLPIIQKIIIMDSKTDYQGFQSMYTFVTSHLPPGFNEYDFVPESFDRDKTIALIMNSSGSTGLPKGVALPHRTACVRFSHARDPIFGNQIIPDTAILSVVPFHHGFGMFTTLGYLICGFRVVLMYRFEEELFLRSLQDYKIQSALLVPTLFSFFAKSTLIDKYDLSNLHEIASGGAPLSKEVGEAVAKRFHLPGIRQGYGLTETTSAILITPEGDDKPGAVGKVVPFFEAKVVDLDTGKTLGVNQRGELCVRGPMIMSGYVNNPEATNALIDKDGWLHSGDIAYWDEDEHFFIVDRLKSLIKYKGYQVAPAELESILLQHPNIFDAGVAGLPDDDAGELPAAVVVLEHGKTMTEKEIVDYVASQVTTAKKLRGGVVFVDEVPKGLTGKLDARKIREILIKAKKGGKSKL
Summary of the method: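 Biochemical qHTS: compounds run as interplate titrations against purified firefly enzyme, with D-luciferin and ATP each at its KM concentration. Light output recorded by CCD imaging.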

[8] = qHTS assay to identify small molecule antagonists of the constitutive androstane receptor (CAR) signaling pathway - cell viability counter screen (AID 1224837); note: nearly all actives have a fitted effect of over 45% in size
Summary of the method: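 Cells are seeded, rested 4 hr at 37 C/5% CO2, dosed with compound (15-point series) and 50 nM CITCO, incubated a further 23 hr, and then CellTiter-Fluor reagent is added before fluorescence is read. The line is HepG2 with stable hCAR and CYP2B6-2.2kb.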

[9] = molecular target: Nuclear receptor subfamily 1 group I member 3 (Homo sapiens) (UniProt Q14994); assay: qHTS assay to identify small molecule antagonists of the constitutive androstane receptor (CAR) signaling pathway (AID 1224838);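 note: HepG2 cells stably expressing hCAR with CYP2B6 luciferase reporter stimulated by CITCO; nearly all actives have a fitted effect of over 40% in size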
Chain of Nuclear receptor subfamily 1 group I member 3 (Homo sapiens) (Q14994 whole entry, looked up): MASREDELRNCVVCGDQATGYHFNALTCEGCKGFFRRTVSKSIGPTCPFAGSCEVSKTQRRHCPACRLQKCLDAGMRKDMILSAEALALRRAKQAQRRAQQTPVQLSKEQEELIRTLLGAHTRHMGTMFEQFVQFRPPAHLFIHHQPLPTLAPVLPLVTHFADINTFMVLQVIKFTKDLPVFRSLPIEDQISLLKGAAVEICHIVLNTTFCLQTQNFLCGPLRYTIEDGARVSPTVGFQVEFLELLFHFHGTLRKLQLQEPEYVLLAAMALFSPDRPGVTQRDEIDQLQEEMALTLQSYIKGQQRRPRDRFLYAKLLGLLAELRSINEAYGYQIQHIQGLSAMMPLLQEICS
Summary of the method: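 Luminescence from a CYP2B6-2.2kb promoter reporter in hCAR-expressing HepG2 cells reflects CAR signaling. Cells received compounds at 15 concentrations and 50 nM CITCO (final), then incubated 24 h at 37 C/5% CO2.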

[10] = molecular target: Nuclear receptor subfamily 1 group I member 3 (Homo sapiens) (UniProt Q14994); assay: qHTS assay to identify small molecule agonists of the constitutive androstane receptor (CAR) signaling pathway (AID 1224839);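 note: HepG2 cells stably carrying human CAR and a CYP2B6 luciferase reporter; nearly all actives have a fitted effect of over 15% in size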
Summary of the method: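 In this screen, CAR-driven CYP2B6 promoter activity is measured by luminescence in HepG2-CYP2B6-hCAR cells after 24 h with test compounds and 0.75 uM PK11195 (final concentration).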

[11] = qHTS assay to identify small molecule antagonists of the estrogen related receptor signaling pathway with the pleiotropic PPARgamma coactivator (PGC) from Tox21 10K library - cell viability counter screen (AID 1224840; active = well fitted cell-killing curve with a large enough effect in the repeat runs, not every such curve was filed as active; note: nearly all actives have a fitted effect of over 40% in size)
Summary of the method: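 Cell viability is measured by CellTiter-Fluor fluorescence in PGC/ERR cells that receive compounds after a 6-hour attachment period and are then incubated 17.5 hours at 37 C.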

[12] = qHTS assay to identify small molecule agonists of the hypoxia (HIF-1) signaling pathway - cell viability counter screen (AID 1224844; calls by dose curve; note: nearly all actives have a fitted effect of over 50% in size)
Summary of the method: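 Viability counter screen: HRE-bla ME-180 cells plated 5 hrs before compound addition, treated 17 hrs at 37C and 5% CO2, then CellTiter-Glo added after the FRET reporter read; luminescence after 30 min.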

[13] = qHTS assay to identify small molecule agonists of H2AX (AID 1224845; active = well fitted activation curve with a large enough effect in the signal ratio in the repeat runs, not every such curve was filed as active; the % refers to the signal ratio)
Summary of the method: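 Wild-type CHO-K1 cells, plated overnight, exposed 3hr at 37C to 15 concentrations (0.76% DMSO final). Lysed, then HTRF anti-pH2AX (S139) cryptate and anti-H2AX-d2 antibodies, 24 hr room temperature; 665/620 nm emission read.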

[14] = qHTS assay to identify small molecule agonists of the hypoxia (HIF-1) signaling pathway (AID 1224846; active = well fitted activation curve with a large enough effect in the signal ratio in the repeat runs, not every such curve was filed as active; the % refers to the signal ratio)
Summary of the method: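 Agonist mode reporter screen. ME-180 cells stably expressing bla under HRE control received test compounds in DMSO for 17 hrs (37C, 5% CO2), and beta-lactamase activity was then detected with the CCF4-AM FRET substrate.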

[15] = qHTS assay to identify small molecule agonists of the constitutive androstane receptor (CAR) signaling pathway - cell viability counter screen (AID 1224836); note: nearly all actives have a fitted effect of over 45% in size
Summary of the method: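 Compound titrations (15 concentrations) went onto HepG2-CYP2B6-hCAR cells 4 h after seeding, alongside PK11195 at a final 0.75 uM; a 23 h, 37 C/5% CO2 incubation preceded CellTiter-Fluor viability measurement.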

[16] = molecular target: Thyrotropin receptor (Homo sapiens) (UniProt P16473); assay: qHTS assay to identify small molecule agonists of the thyroid stimulating hormone receptor (TSHR) signaling pathway (AID 1224843; calls by dose curve; note: nearly all actives have a fitted effect of over 45% in size)
Chain of Thyrotropin receptor (Homo sapiens) (P16473 whole entry, looked up): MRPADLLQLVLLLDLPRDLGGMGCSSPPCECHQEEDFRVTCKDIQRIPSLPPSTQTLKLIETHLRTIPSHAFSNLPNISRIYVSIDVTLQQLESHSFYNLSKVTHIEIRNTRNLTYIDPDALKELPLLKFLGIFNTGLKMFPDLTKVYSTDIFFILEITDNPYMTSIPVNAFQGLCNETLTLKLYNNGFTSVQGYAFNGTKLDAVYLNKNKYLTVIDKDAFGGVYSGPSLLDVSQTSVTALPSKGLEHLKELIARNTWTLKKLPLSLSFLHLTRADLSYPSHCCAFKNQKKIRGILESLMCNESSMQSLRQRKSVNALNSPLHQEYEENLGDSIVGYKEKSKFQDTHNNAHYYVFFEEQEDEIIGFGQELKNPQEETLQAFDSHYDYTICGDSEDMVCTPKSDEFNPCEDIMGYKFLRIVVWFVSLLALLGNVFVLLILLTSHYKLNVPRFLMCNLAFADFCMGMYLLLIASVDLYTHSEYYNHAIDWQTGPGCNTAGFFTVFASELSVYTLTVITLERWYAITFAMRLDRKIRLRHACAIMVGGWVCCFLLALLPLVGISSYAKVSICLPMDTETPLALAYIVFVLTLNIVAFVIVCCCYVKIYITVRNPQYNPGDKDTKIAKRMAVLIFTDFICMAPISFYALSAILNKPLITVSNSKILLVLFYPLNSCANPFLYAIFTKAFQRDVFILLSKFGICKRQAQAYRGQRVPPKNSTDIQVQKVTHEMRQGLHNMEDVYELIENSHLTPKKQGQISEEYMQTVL
Summary of the method: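 HEK293/TSHR, 800 cells/well; cpd 30 min RT; add cAMP-d2 + anti-cAMP-cryptate, 1 h RT; fluorescence read on plate reader. 15-pt titration, n=3.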

[17] = qHTS assay to identify small molecule agonists of H2AX - cell viability counter screen (AID 1224847; calls by dose curve; note: top concentration of the series differs between compounds; nearly all actives have a fitted effect of over 30% in size)
Summary of the method: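 Read-out: CellTiter-Glo luminescence, 30 min RT. Cells: wild-type CHO-K1, 1000/well, 10% FBS, plated overnight at 37C. Treatment: 15 concentrations, 3 hr, 37C, 0.76% DMSO.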

[18] = qHTS assay to identify small molecule agonists of the estrogen related receptor signaling pathway with the pleiotropic PPARgamma coactivator (PGC) from Tox21 10K library (AID 1224842); note: nearly all actives have a fitted effect of over 15% in size
Summary of the method: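 PGC/ERR reporter cell line, 2,000 cells per well, incubated 6 h at 37 C before 23 nL compound in DMSO was added. After 18 h at 37 C, One-Glo luminescence read following 30 min at room temperature.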

[19] = qHTS assay to identify small molecule antagonists of the estrogen related receptor signaling pathway with the pleiotropic PPARgamma coactivator (PGC) from Tox21 10K library (AID 1224841; call rule not given here; note: actives are mostly falling curves and most rising ones were filed inactive; nearly all actives have a fitted effect of over 50% in size)
Summary of the method: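 Cells stably carrying the PGC/ERR reporter, seeded at 2,000 per well, received pin-transferred compounds 6 h post-plating. Exposure lasted 18 h at 37 C. Signal: One-Glo luminescence.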

[20] = qHTS assay to identify small molecule antagonists of the estrogen related receptor (ERR) signaling pathway from Tox21 library (AID 1224848); note: nearly all actives have a fitted effect of over 50% in size
Summary of the method: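 Compounds dissolved in DMSO are pin-transferred onto ERR reporter cells (2,000 per well) that have settled for 6 h at 37 C. Plates then incubate 18 h at 37 C before ONE-Glo luciferase reagent and a luminescence read 30 min later.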
% is set by controls: 0 for no effect and ±100 for the full control effect.

CC(C)COC(=O)CC(C(=O)OCC(C)C)S(=O)(=O)O (centres undefined)
inactive: Potency [1] | outcome [2] | outcome [3] | Potency [4] | Potency [5] | Potency [6] | Potency [7] | Potency [8] | Potency [9] | Potency [10] | outcome [11] | outcome [12] | outcome [13] | outcome [14]

C=CCOCC(O)CCl (centres undefined)
inactive: Potency [1] | outcome [2] | outcome [3] | Potency [4] | Potency [5] | Potency [6] | Potency [7] | outcome [15] | Potency [8] | outcome [11] | outcome [12] | outcome [13] | outcome [14]

COCC(=O)Nc1c(I)c(C(=O)NCC(O)CO)c(I)c(C(=O)N(C)CC(O)CO)c1I (centres undefined)
inactive: Potency [1] | outcome [2] | outcome [3] | Potency [4] | Potency [5] | Potency [6] | Potency [7] | Potency [8] | outcome [11] | outcome [16] | outcome [12] | outcome [13] | Potency [17]

Cc1ccccc1N1CCN(CCc2nnc3n2CCCC3)CC1
inactive: Potency [1] | outcome [2] | outcome [3] | Potency [4] | Potency [5] | Potency [6] | Potency [7] | Potency [8] | outcome [16] | outcome [12] | outcome [13] | outcome [14] | Potency [17]

CC(C)COC(=O)CCCCC(=O)OCC(C)C
inactive: Potency [1] | outcome [2] | outcome [3] | Potency [4] | Potency [5] | Potency [6] | Potency [7] | outcome [15] | Potency [8] | outcome [11] | outcome [12] | outcome [13] | outcome [14]

Cc1oc(=O)oc1CN1CCN(c2cc3c(cc2F)c(=O)c(C(=O)O)c2n3C(C)S2)CC1 (centres undefined)
inactive: Potency [1] | outcome [2] | outcome [3] | Potency [4] | Potency [5] | Potency [6] | outcome [15] | Potency [8] | outcome [11] | outcome [16] | outcome [12] | outcome [13] | outcome [14] | Potency [17]

CCC(C)(CCC(C)C)C(=O)[O-].CCC(C)(CCC(C)C)C(=O)[O-].[Zn+2] (centres undefined)
inactive: Potency [1] | outcome [2] | outcome [3] | Potency [4] | Potency [5] | Potency [6] | outcome [15] | Potency [8] | outcome [11] | outcome [18] | outcome [12] | outcome [13] | outcome [14] | Potency [17]

Cn1c(=O)c2c(ncn2CC2OCCO2)n(C)c1=O
inactive: Potency [1] | outcome [2] | outcome [3] | Potency [4] | Potency [5] | Potency [6] | Potency [7] | Potency [8] | Potency [9] | Potency [19] | outcome [18] | outcome [12] | outcome [13] | outcome [14] | Potency [17] | Potency [20]

Nc1ccc(S(=O)(=O)Nc2ccccn2)cc1
inactive: Potency [1] | outcome [2] | outcome [3] | Potency [4] | Potency [5] | Potency [6] | Potency [7] | Potency [8] | Potency [10] | outcome [11] | outcome [16] | outcome [12] | outcome [13] | Potency [17]

Cc1ccc(C(=O)C(=O)O)cc1C
inactive: Potency [1] | outcome [2] | outcome [3] | Potency [4] | Potency [5] | Potency [6] | Potency [7] | outcome [15] | Potency [8] | outcome [11] | outcome [12] | outcome [13] | outcome [14] | Potency [17]

Cc1ncc([N+](=O)[O-])n1CC(O)CCl (centres undefined)
inactive: Potency [1] | outcome [2] | outcome [3] | Potency [4] | Potency [5] | Potency [6] | outcome [15] | Potency [8] | Potency [9] | outcome [11] | Potency [19] | outcome [18] | outcome [16] | outcome [12] | outcome [13] | outcome [14] | Potency [17] | Potency [20]

C[Si]1(C)N[Si](C)(C)N[Si](C)(C)N1
inactive: Potency [1] | outcome [2] | outcome [3] | Potency [4] | Potency [5] | Potency [6] | outcome [15] | Potency [8] | Potency [9] | Potency [10] | outcome [12] | outcome [13] | outcome [14]

CCCCOC(=O)C(=O)OCCCC
inactive: Potency [1] | outcome [2] | outcome [3] | Potency [4] | Potency [5] | Potency [6] | outcome [15] | Potency [8] | Potency [9] | Potency [10] | outcome [11] | outcome [18] | outcome [12] | outcome [13] | outcome [14] | Potency [17] | Potency [20]

C1=CCC(c2ccccc2)CC1 (centres undefined)
inactive: Potency [1] | outcome [2] | outcome [3] | Potency [4] | Potency [5] | Potency [6] | Potency [7] | Potency [8] | outcome [11] | outcome [18] | outcome [16] | outcome [12] | outcome [13] | outcome [14] | Potency [17] | Potency [20]

CC1=CC[C@H](CC=O)C1(C)C
inactive: Potency [1] | outcome [2] | outcome [3] | Potency [4] | Potency [5] | Potency [6] | outcome [15] | Potency [8] | outcome [11] | outcome [16] | outcome [12] | outcome [13] | outcome [14] | Potency [17]

Cc1nc2ccccc2c(=O)o1
inactive: Potency [1] | outcome [2] | outcome [3] | Potency [4] | Potency [5] | Potency [6] | outcome [15] | Potency [8] | Potency [9] | outcome [11] | outcome [16] | outcome [12] | outcome [13] | outcome [14] | Potency [17]

O=CO
inactive: activation [1] 1.02% [at 6.98 µM] | activity change, negative = cytotoxicity [2] 0.323% [at 6.97 µM] | activity change, negative = cytotoxicity [3] 2.98% [at 8.39 µM] | activity, negative = inhibition [4] -7.08% [at 8.39 µM] | activation [5] -3.33% [at 8.36 µM] | viability change, negative = cytotoxic [6] -0.634% [at 8.39 µM] | viability change, negative = cytotoxic [15] 2.87% [at 8.39 µM] | activity change, negative = cytotoxicity [8] -0.437% [at 8.39 µM] | activity, negative = inhibition [9] -2.01% [at 8.39 µM] | activation [10] -3.71% [at 8.39 µM] | viability change, negative = cytotoxic [11] -0.178% [at 8.39 µM] | activity, negative = inhibition [19] 4.47% [at 8.39 µM] | activation [18] -0.64% [at 8.39 µM] | activity change, negative = cytotoxicity [12] -0.151% [at 6.97 µM] | activation (H2AX phosphorylation) [13] 0.0105% [at 14 µM] | activation [14] -0.756% [at 7.01 µM] | activity change, negative = cytotoxicity [17] 0.103% [at 14 µM] | activity, negative = inhibition [20] -2.33% [at 8.39 µM]
